# From publication PMC4336329 (PLoS ONE, 2015)
# The campaign covered roughly 310,000 compounds. About 14,000 (4.5%) showed an effect of 50% or more. The effect is printed as a negative number. The sample holds strong results, similar compounds and a random draw of the others, so the mix is not that of the screen.
# Biological target: human ether-à-go-go-related gene (hERG) potassium channel (human, UniProt Q12809)
# Assay: primary screen, population patch clamp on CHO cells stably expressing hERG; higher = less effect of the substance
# 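Note: peak tail current of the secondary pulse compared with the same well before compound.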
# Sequence of human ether-à-go-go-related gene (hERG) potassium channel (Q12809 whole entry, looked up): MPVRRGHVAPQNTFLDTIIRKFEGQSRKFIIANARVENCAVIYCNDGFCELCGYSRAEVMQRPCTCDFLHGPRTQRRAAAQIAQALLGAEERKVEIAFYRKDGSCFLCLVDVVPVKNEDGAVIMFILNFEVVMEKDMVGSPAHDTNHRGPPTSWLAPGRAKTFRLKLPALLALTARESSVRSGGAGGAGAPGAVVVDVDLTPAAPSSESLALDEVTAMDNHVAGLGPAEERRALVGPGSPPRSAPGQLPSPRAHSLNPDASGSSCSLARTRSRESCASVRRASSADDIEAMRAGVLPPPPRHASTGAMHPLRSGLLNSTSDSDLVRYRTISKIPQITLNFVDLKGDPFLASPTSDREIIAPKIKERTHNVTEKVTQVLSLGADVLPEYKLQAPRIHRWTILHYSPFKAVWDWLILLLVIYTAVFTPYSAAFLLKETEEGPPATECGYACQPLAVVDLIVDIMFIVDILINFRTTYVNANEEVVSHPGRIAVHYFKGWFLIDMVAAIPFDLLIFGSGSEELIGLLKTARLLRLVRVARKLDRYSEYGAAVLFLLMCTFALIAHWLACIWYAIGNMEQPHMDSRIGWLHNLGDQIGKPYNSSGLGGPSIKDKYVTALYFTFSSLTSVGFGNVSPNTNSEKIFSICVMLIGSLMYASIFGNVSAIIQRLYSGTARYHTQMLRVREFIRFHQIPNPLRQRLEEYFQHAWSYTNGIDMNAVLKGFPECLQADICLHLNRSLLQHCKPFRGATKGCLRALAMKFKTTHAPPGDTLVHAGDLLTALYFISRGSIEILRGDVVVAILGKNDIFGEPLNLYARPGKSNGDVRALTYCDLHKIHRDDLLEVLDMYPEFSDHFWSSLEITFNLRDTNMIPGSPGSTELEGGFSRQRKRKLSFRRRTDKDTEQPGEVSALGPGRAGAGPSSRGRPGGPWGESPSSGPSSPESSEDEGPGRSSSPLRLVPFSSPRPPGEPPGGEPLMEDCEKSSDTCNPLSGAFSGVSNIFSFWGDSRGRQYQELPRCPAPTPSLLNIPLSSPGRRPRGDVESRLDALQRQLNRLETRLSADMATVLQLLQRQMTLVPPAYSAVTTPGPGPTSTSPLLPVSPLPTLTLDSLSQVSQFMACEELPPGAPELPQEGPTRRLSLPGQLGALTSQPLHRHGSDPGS
row,Compound,"hERG current change (%, negative = inhibition) at 10uM [%]"
1,Cc1noc(C)c1S(=O)(=O)N1CCC(C(=O)N2CCN(c3ccc(Cl)cc3)CC2)CC1,-51.7
2,Cc1ccc(OCC(=O)Nc2ccc(N3CCN(C(=O)c4ccc(C)cc4)CC3)cc2)cc1,9.99
3,O[C@@H]1CCCN2CCc3c([nH]c4ccccc34)[C@H]12,10.9
4,NS(=O)(=O)c1ccc(CCNC(=O)C2CCN(c3ncnc4c3nc3n4CCCCC3)CC2)cc1,9.07
5,Cc1ccc(Oc2ncc(CN3CCOCC3)s2)cc1,3.3
6,Cc1noc(C)c1S(=O)(=O)N1CCC(C(=O)c2ccccc2)CC1,-43
7,CSc1ccc(CN2CCN(C(=O)c3ccncc3)CC2)cc1,-21.4
8,CSc1nsc(SCC(=O)NCc2ccc(C)cc2)n1,10.1
9,COc1ccc(CN2CCN(CCCc3ccccc3)C(CCO)C2)cc1OC (stereo not drawn),-72.8
10,COc1ccc(NCc2ccc(OC)c(OC)c2)cc1,2.67
11,CC(C)OC(=O)c1cc2c(ccn2-c2ccc(F)cc2)n1CC(=O)N1CCN(C(=O)c2ccco2)CC1,-69.2
12,COC(=O)/C(=C\C=C\c1ccccc1)NC(=O)c1ccccc1,8.85
13,COc1cc(OC)cc(C(=O)N[C@H](C(=O)OCC(=O)Nc2ccc(F)c(F)c2)C(C)C)c1,-8.85
14,Fc1ccc(NC(=S)Nc2ccccc2OC(F)F)cc1Cl,9.18
15,COc1ccc(C(CNC(=O)c2[nH]c(C)c(C(C)=O)c2C)N2CCOCC2)cc1 (stereo not drawn),-4.61
16,O=C(NCc1ccncc1)c1cccc(S(=O)(=O)Nc2ccc(SC(F)F)cc2)c1,-3.21
17,CCCNC(=O)COC(=O)c1ccccc1OCc1ccc(Cl)cc1,-0.354
18,COc1ccc(OC)c(NC(=S)N2CCN(C/C=C/c3ccccc3)CC2)c1,-33
19,CCCCCCCCN1[C@@H](CC(=O)O)c2cc(F)ccc2S1(=O)=O,7.81
20,CCCCC(CC)C(=O)Nc1cc(C(=O)NCc2ccc(C)cc2)ccc1N1CCC2(CC1)CC(c1ccccc1)=NO2 (stereo not drawn),2.86
21,OC1C=CSc2nc3ccccc3n21 (stereo not drawn),4.02

row,Compound,"hERG current change (%, negative = inhibition) at 10uM [%]"
1,COc1ccc2nc(/C=N/NC(=O)[C@H](CCSC)NC(=O)OC(C)(C)C)ccc2c1,-59.7
2,COc1ccc(-n2c(SCC(=O)O)nc3sc4c(c3c2=O)CCC4)cc1,18.9
3,O=C(O)C(=O)O.c1ccc(COc2cccc(CN3CCCCC3)c2)cc1,-19.2
4,CCCN(CCC)c1ncnc2nc[nH]c12,-7.36
5,CCOC(=O)C1CCN(S(=O)(=O)c2ccc(OC)c(C(=O)N3CCCCC3)c2)CC1,12.5
6,COc1cccc(OC(=O)N2CCOCC2)c1,8.3
7,Cc1nc2ccccn2c1CN(C)C(=O)C1CCC(=O)N(CCc2cccc(F)c2)C1 (stereo not drawn),-75.6
8,Cc1ccc(NC(=O)CSc2nnc(C(F)(F)F)n2C)cc1[N+](=O)[O-],-73.6
9,COc1ccc(-c2coc3c(CN4CCOCC4)c(O)ccc3c2=O)cc1,-21.1
10,Cl.NC(=O)c1c(NC(=O)Cc2ccccc2)sc2c1CCN(Cc1ccccc1)C2,7.96
11,COc1ccc(CNC(=O)CN(C(=O)c2csnn2)c2ccc(F)cc2)cc1,-5.15
12,COc1ccc(N2CCN(C(c3ccc4ncccc4c3)c3nnnn3C(C)C)CC2)cc1 (stereo not drawn),-51.7
13,CCOC(=O)c1sc2nc(CC(=O)OC)nc(NCc3ccc(Cl)cc3)c2c1C,-7.35
14,CCCCN(C)C(=O)c1nc2ccccn2c1CN1CCN(C(=O)c2cccs2)CC1,-51.8
15,O=C1NCC(O)=C1C=NC12CC3CC(CC(C3)C1)C2 [4246017],12.6
16,Cc1ccc(Cn2nnnc2CN2CCC(c3nc4ccc(Cl)cc4[nH]3)CC2)cc1,5.01
17,Cc1ccnc(NS(=O)(=O)c2ccc(NC(=O)Cc3ccc(Cl)cc3)cc2)n1,14.3
18,COc1ccc(NC(=S)NCCN2CCC(C)CC2)cc1Cl,-30.5
19,Cc1cc(NC(=O)C2COc3ccccc3O2)no1 (stereo not drawn),-0.48
20,CCn1c(SCC(=O)Nc2oc(-c3ccccc3)c(-c3ccccc3)c2C#N)nnc1-c1ccncc1,-68.2
21,Cc1cc(C)n(CCN(C)C(=O)CCc2nnc(CCC3CCCCC3)o2)n1,-4.29
